The campaign covered roughly 410,000 compounds. About 6,400 (1.6%) were called active. Entries that show only a call come without a potency. Inconclusive results (about 20%) are left out. Only a selection was taken, and actives are over-represented in it overall. Unmarked numbers belong to inactive results. Calls follow the shape of the dose curve; as a rule, active = well fitted inhibition curve with a large enough effect; inconclusive = small, poorly fitted or top-dose-only effect; inactive = no such curve, though single readings can be large or run the other way. Peptide text beside a SMILES is read from it. * marks the point of attachment. Bz = O=C(c1ccccc1)*
Potency is read from the fitted curve at half-maximal effect.

Chain of Glucagon-like peptide 1 receptor (Homo sapiens) (P43220 whole entry, looked up): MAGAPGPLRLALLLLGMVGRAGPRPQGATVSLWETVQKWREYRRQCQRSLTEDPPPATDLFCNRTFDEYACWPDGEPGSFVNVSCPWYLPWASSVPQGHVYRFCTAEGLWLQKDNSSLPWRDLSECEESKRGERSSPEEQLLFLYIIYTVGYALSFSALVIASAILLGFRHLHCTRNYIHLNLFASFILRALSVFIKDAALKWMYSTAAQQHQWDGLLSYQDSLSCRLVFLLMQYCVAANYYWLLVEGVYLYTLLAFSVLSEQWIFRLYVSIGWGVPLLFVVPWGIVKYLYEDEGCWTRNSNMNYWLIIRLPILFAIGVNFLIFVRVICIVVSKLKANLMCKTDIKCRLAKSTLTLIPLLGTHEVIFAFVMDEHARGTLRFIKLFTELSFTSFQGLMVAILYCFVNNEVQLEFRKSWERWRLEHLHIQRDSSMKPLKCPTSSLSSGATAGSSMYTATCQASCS

The assay deals with Glucagon-like peptide 1 receptor (Homo sapiens) (UniProt P43220). Nature of the assay: qHTS of GLP-1 Receptor Inverse Agonists (Inhibition Mode). Also: nearly all actives have a fitted effect of over 55% in size. As to conditions: HEK293 GLP-1R CRE-luciferase, luminescence, 24 h, GLP-1R form is constitutively active; series mostly up to 38.3 µM. A digest of the protocol:
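qHTS in 1536-well format: reporter HEK293 cells expressing constitutive GLP-1R activity in DMEM + 10% Nu serum, 24 hr with compounds at 37 deg C, luminescence read after 12 min with detection reagent.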
Take `CCCCN1C(=O)C(CC(=O)NC(c2ccccc2)c2ccccc2)CC(C(=O)N2CCOCC2)=C1C` (stereo unspecified): the Potency result is “inactive”.

Take `CCCCc1ccc(S(=O)(=O)NC(=O)C2(C)CCN2C(=O)c2ccccc2)cc1` (stereo unspecified): the Potency entry is “inactive”.

On to `Cc1ccc(S(=O)(=O)N[C@H]2CCC[C@@H]2O)cc1`, for which the Potency entry is “inactive”.

For the compound `O=C(CSc1ccc(Cl)cc1)NC1CC1`, the Potency entry is “inactive”.

As for `O=C(NCCSCc1ccccc1)c1ccc(Cl)c(S(=O)(=O)N2CCOCC2)c1`, the Potency was 11.2 µM (active).

With `Cc1nc(N2CCC(C)CC2)c2c(C)c(C(=O)Nc3cc(F)ccc3C)sc2n1`, the Potency is 10 µM (active).

Take `CC(=O)Oc1cc2c(C(=O)NCCN3CCOCC3)c(C)oc2c2ccccc12`: the Potency is 10 µM (active).

Consider `COc1ccc(-c2c(C#N)cnc(C)c2C)c(O)c1OC`, for which the Potency result was “inactive”.

Consider `COc1cc(C(O)c2nc(-c3cnn(C)c3)cs2)ccc1F` (stereo unspecified), for which the Potency result was “inactive”.

Consider `CC(C)c1ccccc1OCC(O)CN(CC(O)COc1cccc2ccccc12)C(C)C` (stereo unspecified), for which the Potency is 8.91 µM (active).

On to `COc1cc2c(cc1OC)C(C(C)C)=NC(C)(C)C2`, for which the Potency entry was “inactive”.

On to `Cn1c(C(=O)NCCCN2CCN(c3cccc(Cl)c3)CC2)cc2c(=O)n(C)c3ccccc3c21`, for which the Potency entry is “inactive”.

On to `Cc1ccc(NC(=O)Cn2sc3ccccc3c2=O)cc1`, for which the Potency entry was “inactive”.

For `CCCn1c(=N)c(C(=O)NCc2ccccc2)cc2c(=O)n3cccc(C)c3nc21`, the Potency entry was “inactive”.

Regarding `COc1ccc(CC(=O)Nc2nc(-c3ccc(F)c(F)c3)cs2)cc1OC`, the Potency was 3.98 µM (active).

Take `CC1(C(=O)NCc2ccc3c(c2)OCO3)CCN1C(=O)Cc1cccs1` (stereo unspecified): the Potency entry was “inactive”.

Take `O=c1[nH]cnc2c1c(-c1ccccc1)cn2-c1ccc(F)cc1`: the Potency entry was “inactive”.

Take `COc1ccccc1N1CCN(Cc2ccc(OC)c3ccccc23)CC1`: the Potency entry is “inactive”.

For `NS(=O)(=O)c1cccc(NC(=O)CSc2nc3ccccc3n2-c2ccccc2)c1`, the activity change, negative = inhibition is 33.1% [at 7.66 µM].

On to `O=C(COc1ccc(S(=O)(=O)Nc2cccc(C(F)(F)F)c2)cc1)N1CCOCC1`, for which the Potency entry is “inactive”.

For the compound `Cc1ccc2cccc([N+](=O)[O-])c2n1`, the Potency entry was “inactive”.

Consider `COc1cc(OC)c(C(=O)N2CCCC2)cc1OC`, for which the Potency entry is “inactive”.

For `S=c1[nH]nc(-c2ccc(Cl)cc2)n1CC1CCCO1` (stereo unspecified), the Potency result was “inactive”.

As to `Cn1c(=O)c2cc(NC(=O)NCCc3cccs3)ccc2n1Cc1cccc(C(F)(F)F)c1`, the Potency entry is “inactive”.

Turning to `Cc1ccc(/C=C2\SC(=S)N(CCC(=O)Nc3ccc(O)cc3)C2=O)cc1`, the Potency result was “inactive”.

On to `COc1cccc(N(CC(=O)N2CCc3ccccc3C2)S(C)(=O)=O)c1`, for which the Potency result was “inactive”.

As for `O=C(NC(Cc1ccccc1)C(=O)N1CCCC1C(=O)O)c1ccccc1` (stereo not drawn) (Bz-Phe-Pro-OH; configuration not given here), the Potency entry is “inactive”.

With `Cc1ccc(C(=O)NCCNS(=O)(=O)c2ccccc2)cc1`, the Potency entry is “inactive”.

Turning to `Cc1cccc(NC(=S)NCCc2ccc(Cl)cc2)c1C`, the Potency is 5.62 µM (active).

With `COc1ccc(N2CCN(S(=O)(=O)c3cc(Br)cnc3N)CC2)cc1`, the Potency entry is “inactive”.

Turning to `COc1ccccc1N(C)S(=O)(=O)c1ccc(C(=O)NC2CCCCCC2)cc1`, the Potency was 10 µM (active).

Take `COc1ccc(Nc2nnc(C)c3ccccc23)cc1`: the Potency result was “inactive”.

With `CN1CCn2cnc(C(=O)NCC(=O)OC(C)(C)C)c2C1=O`, the Potency result is “inactive”.

For the compound `O=C(O)c1ccccc1C(=O)Nc1nc(-c2ccccc2)cs1`, the Potency result is “inactive”.

On to `COc1ccc(CNC(=O)c2ccc(-c3cccnc3)c3ccoc23)cc1OC`, for which the Potency entry is “inactive”.

As to `CCN(CC)CCN(C)C(c1ccnc2ccccc12)c1nnnn1-c1ccc2c(c1)OCCO2` (stereo unspecified), the Potency result was “inactive”.

As for `Cc1ccc(N(Cc2ccc(C(=O)Nc3ccccc3C(=O)NCc3ccco3)cc2)S(C)(=O)=O)cc1C`, the Potency result was “inactive”.

On to `NC(=O)Cn1cc(/C=N\NS(=O)(=O)c2ccccc2)c2ccccc21`, for which the Potency result is “inactive”.

For `COc1ccc(S(=O)(=O)N2CCC(C(=O)NCCC(=O)Nc3ccccc3OC)CC2)cc1`, the Potency entry was “inactive”.

As to `Cc1cc(C)cc(NC(=O)CSCc2cnn(-c3ccccc3)c2-n2cccc2)c1`, the Potency result was “inactive”.

Consider `Cc1ccc(C=O)c([B-](F)(F)F)c1`, for which the Potency entry is “inactive”.

As to `Cc1[nH]c2ccccc2c1C(=O)c1cc([C@H](NC(=O)OC(C)(C)C)C(C)C)sc1N`, the Potency was 10 µM (active).

Take `CCOC(=O)N1C(=O)C[C@](Sc2ccc(C)cc2)(C(=O)OC)[C@H]1c1ccccc1`: the Potency entry is “inactive”.

As to `CCCCC(O)C1=C[N+](=O)CC=C1` (stereo unspecified), the Potency entry is “inactive”.

For the compound `Cc1ccccc1NC(=O)CNc1ccccc1N1CCCCC1`, the Potency was 7.94 µM (active).

Regarding `O=C(C1CCN(S(=O)(=O)c2ccc(Br)s2)CC1)N1CCN(C2CCCCC2)CC1`, the Potency was 10 µM (active).

Consider `Cc1cc(Cl)ccc1OCC(=O)N(Cc1ccc(N(C)C)cc1)C1CCS(=O)(=O)C1` (stereo unspecified), for which the Potency result was “inactive”.

In the case of `CCCC(=O)N1CCC1(C)C(=O)NS(=O)(=O)c1ccc(Cl)cc1` (stereo unspecified), the Potency result is “inactive”.

On to `Nc1ncnc2c1ncn2[C@@H]1O[C@H](C(=O)NS(=O)(=O)c2c(Cl)nc3sccn23)[C@@H](O)[C@H]1O`, for which the Potency entry is “inactive”.

Take `Cc1ccc(Nc2c(-c3ccc(Cl)cc3)nc3sccn23)c(C)c1`: the Potency was 14.1 µM (active).

As for `CCOC(=O)/C(=N\Nc1ccccc1Cl)N(C)C1CCS(=O)(=O)C1` (stereo unspecified), the Potency result was “inactive”.

Take `CN(C(=O)COC(=O)CNC(=O)C12CC3CC(CC(C3)C1)C2)c1ccccc1`: the Potency entry is “inactive”.

With `Cc1ccc(C)c(OCC(=O)NNC(=O)C2CCC2)c1`, the Potency entry was “inactive”.

As to `CC1(C(=O)Nc2ccccc2Br)CCN1C(=O)CC1CC1` (stereo unspecified), the Potency entry was “inactive”.

As for `C[C@@H]1CC2=C(C(=O)OC(C)(C)O2)[C@@H](C2CC2)O1`, the Potency result was “inactive”.

Turning to `COC(=O)N/N=C/c1cn(CCCOc2ccc(C)cc2)c2ccccc12`, the Potency is 8.91 µM (active).

Take `Cc1cccc(Nc2ccccc2C(=O)NCc2ccco2)c1C`: the Potency was 12.6 µM (active).

On to `CCOC(=O)c1c(NC(=S)SC)sc(C(=O)N2CCc3ccccc3C2)c1C`, for which the Potency result is “inactive”.

In the case of `CCOc1ccccc1/C=N/Nc1nc2ccccc2o1`, the Potency result was “inactive”.

For `CC(C)(C)NC(=O)Cn1nnc(-c2ccccc2Cl)n1`, the Potency entry was “inactive”.

For `CCN1C(=O)[C@H]2[C@@H](c3ccccc3)N[C@]3(CCCN(Cc4ccc(C)cc4)C3=O)[C@H]2C1=O`, the Potency result is “inactive”.

For the origin of these results see PubChem BioAssay AID624417 (National Center for Advancing Translational Sciences (NCATS), 2012).
